Measured values published in PubChem BioAssay.
A number with no mark means an inactive call. Active and inactive are the calls of the source.

Experiment: forskolin-driven CRE-LacZ activity in PC12 – cell-based, CRE-LacZ reporter, forskolin-stimulated, primary screen (AID 1146);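 also: PC12 cells with 6xCRE LacZ reporter stimulated by forskolin 10 µM; beta-galactosidase reporter signal reflecting CREB driven transcription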
Settings: luminescence, 4.5 h, higher = more signal, called active from +8 up or from −8 down

Compared with `CN1C2C=C(c3ccc(CO)cc3)C(C3C(=O)N(C(N)=O)C(=O)C32)C1C1CC1` (stereo unspecified), `COCCCNC(=O)[C@@]1(Cc2ccccc2I)c2ccccc2C(=O)N(C2CCCCC2)[C@H]1c1ccc(CO)cc1` is lower in z-score: 0.527 for the first, -0.175 for the second.

Compared with `COc1cc(Cc2cc3c(c(CCc4ccccc4)n2)[Si](C(C)C)(C(C)C)O[C@H]3c2ccccc2)cc(OC)c1OC`, `COc1c(C)cc(-c2nc(-c3ccccc3)c3c(c2C)CO[Si]3(C(C)C)C(C)C)cc1C` is lower in z-score: 0.992 for the first, 0.456 for the second.

Compared with `C=CCOC(=O)[C@H]1[C@@H]2C(=O)O[C@@H](c3ccccc3)[C@@H](c3ccccc3)N2[C@@H](c2ccc(OCCOC(=O)[C@@H]3C[C@@H]4C(=O)N[C@@H](Cc5ccccc5)C(=O)N4[C@@H]3c3ccc(O)cc3)cc2)[C@]12C(=O)Nc1ccc(I)cc12`, `C=CCNC(=O)[C@@H]1[C@H]2C(=O)O[C@H](c3ccccc3)[C@H](c3ccccc3)N2[C@H](c2ccc(OCCO)cc2)[C@@]12C(=O)N(C(=O)OCCOC)c1ccccc12` is lower in z-score: 0.695 for the first, -0.477 for the second.

Compared with `C=CC[C@]1(C(N)=O)N=C(c2ccc(OCCCO)cc2)O[C@H]1c1ccccc1N=[N+]=[N-]`, `[N-]=[N+]=Nc1ccccc1C[C@]1(C(=O)N2CCCCC2)N=C(c2ccc(OCCCO)cc2)O[C@H]1c1ccccc1` is higher in z-score: -1.81 for the first, -0.0671 for the second.

Going from `COc1ccc(CCNC(=O)[C@@H]2c3ccccc3C(=O)N(Cc3cc(F)cc(C(F)(F)F)c3)[C@H]2c2ccc(CO)cc2)cc1` to `C=CCNC(=O)[C@@H]1[C@H]2C(=O)O[C@H](c3ccccc3)[C@H](c3ccccc3)N2[C@H](c2ccc(OCCO)cc2)[C@@]12C(=O)Nc1ccc(C#CC3=CCCCC3)cc12`, the z-score rises from -1.11 to -0.0321.

Going from `CC(C)C[C@@H]1NC(=O)[C@@H]2C[C@H](C(=O)NCCCCCNC(=O)CS)[C@H](c3ccc(O)cc3)N2C1=O` to `COCCOC(=O)N1C(=O)[C@@]2(c3cc(C#CCCO)ccc31)[C@H](c1ccc(O)cc1)N1[C@H](c3ccccc3)[C@H](c3ccccc3)OC(=O)[C@H]1[C@@H]2C(=O)NC[C@H](O)c1ccccc1`, the z-score rises from -0.661 to -0.583.

First: CCCCC(=C=CC[C@@H](O)c1ccccc1OCCO)C[C@@H](O)c1ccccn1
Second: CCCCC(=C=CC[C@H](O)c1ccccc1OCCO)CCO
The z-score of the first is lower: -0.446 for the first, 1.37 for the second.

Going from `O=C1O[C@@H](c2ccccc2)[C@@H](c2ccccc2)N2[C@@H](c3ccccc3OCCO)[C@]3(C(=O)Nc4ccc(C#CC5(O)CCCCCC5)cc43)[C@@H](C(=O)N3CCCCCCC3)[C@H]12` to `C=CCNC(=O)[C@@H]1[C@H]2C(=O)O[C@H](c3ccccc3)[C@H](c3ccccc3)N2[C@H](c2ccc(O)cc2)[C@@]12C(=O)Nc1ccc(C#CC3=CCCCC3)cc12`, the z-score falls from 0.306 to -0.679.

First: CC(C)N1CC=CC23O[C@@H]4/C=C\CCCOC(=O)C4[C@H]2C(=O)N(C(C)CO)[C@@H]3C1=O (stereo partly specified)
Second: COc1ccc([Si](C)(C)[C@H]2[C@H](CC(=O)N3CCC[C@H]3CO)O[C@@]3(C(=O)N(C)c4ccccc43)[C@@H]2C)cc1
The z-score of the first is lower: -0.869 for the first, 1.33 for the second.

Compared with `COC(=O)C1(CC(C)C)C=C2C(=C(C)C(=O)C2C)CN1` (stereo unspecified), `CCCC=C(CCC)[C@@H](NC(=O)c1ccc(C(=O)OC)cc1)c1ccc(C(=O)OC)cc1` is lower in z-score: 2.32 for the first, 1.06 for the second.

Going from `O=C/C=C/c1ccc(-c2ccccc2)cc1` to `Cc1ccc(S(=O)(=O)N2[C@@H](c3ccccc3)C(C(=O)O)=CC[C@H]2c2ccc(F)cc2)cc1`, the z-score falls from 3.74 to 0.398.

Going from `COC(=O)C(CC#Cc1ccc2c(c1)[C@]1(C(=O)N2)[C@H](C(=O)N2CCN(c3ncccn3)CC2)[C@H]2C(=O)O[C@H](c3ccccc3)[C@H](c3ccccc3)N2[C@@H]1c1ccc(O)cc1)C(=O)OC` to `COC(=O)c1c2oc(c1C(=O)OC)C(=O)N[C@H](Cc1ccccc1)Cn1cc(nn1)C1(CCCCC1)NC(=O)N[C@H](CO)CC2`, the z-score rises from 0.0989 to 0.334.

With `C=C(C(=O)CC[C@@H](OC(=O)c1ccccc1-c1ccccc1C(=O)O)c1cccc(OCCO)c1)C(C)C` the z-score was 2.88.

In the case of `CCOC(=O)C1=CC[C@@H](c2ccccc2)N(S(=O)(=O)c2ccc(C)cc2)[C@@H]1C#N`, the z-score is reported as 40.6 (active).
